{"source": "ChEMBL document CHEMBL1157539", "about": "“Thousands of chemical starting points for antimalarial lead identification” (Nature, 2010)", "type_in_all_cases": "functional", "key": {"Plasmodium falciparum [1]": {"system": "Plasmodium falciparum", "assay": "GSK_TCMDC: Inhibition of Plasmodium falciparum 3D7 in whole red blood cells, using parasite LDH activity as an index of growth. Test compounds present at 2uM"}, "Plasmodium falciparum [2]": {"system": "Plasmodium falciparum", "assay": "GSK_TCMDC: Inhibition of Plasmodium falciparum Dd2 in whole red blood cells, using parasite LDH activity as an index of growth. Test compounds present at 2uM"}, "HepG2": {"system": "HepG2", "assay": "GSK_TCMDC: Percent inhibition of human HepG2 cell line. Test compounds present at 10uM."}}, "data": [{"smiles": "CCOC(=O)c1c[nH]c2c(ccc3ccccc32)c1=O", "values": [{"measurement": "Inhibition", "setting": "Plasmodium falciparum [1]", "value": 96, "unit": "%"}, {"measurement": "Inhibition", "setting": "Plasmodium falciparum [2]", "value": 96, "unit": "%"}, {"measurement": "Inhibition", "setting": "HepG2", "value": 0, "unit": "%"}]}, {"smiles": "COC(=O)c1sc2ccccc2c1NC(=O)c1ccc(C)c(C)c1", "values": [{"measurement": "Inhibition", "setting": "Plasmodium falciparum [1]", "value": 88, "unit": "%"}, {"measurement": "Inhibition", "setting": "Plasmodium falciparum [2]", "value": 48, "unit": "%"}, {"measurement": "Inhibition", "setting": "HepG2", "value": 4, "unit": "%"}]}, {"smiles": "Cl.Cn1nc(C(F)(F)F)cc1-c1ccc(C(=O)Nc2ccc3c(c2)CNCC3(C)C)s1", "values": [{"measurement": "Inhibition", "setting": "Plasmodium falciparum [1]", "value": 88, "unit": "%"}, {"measurement": "Inhibition", "setting": "Plasmodium falciparum [2]", "value": 36, "unit": "%"}, {"measurement": "Inhibition", "setting": "HepG2", "value": 10, "unit": "%"}]}, {"smiles": "CCCc1cc(C(=O)N[C@@H](Cc2ccccc2)[C@H](O)CNC2CCOCC2)c(F)c(N2CCCCS2(=O)=O)c1", "values": [{"measurement": "Inhibition", "setting": "Plasmodium falciparum [1]", "value": 97, "unit": "%"}, {"measurement": "Inhibition", "setting": "Plasmodium falciparum [2]", "value": 97, "unit": "%"}, {"measurement": "Inhibition", "setting": "HepG2", "value": 0, "unit": "%"}]}, {"smiles": "O=C(Nc1ccc2c(c1)CCC2)c1ccc(CN2CCCN(Cc3cccc(O)c3)CC2)cc1.O=C(O)C(F)(F)F", "values": [{"measurement": "Inhibition", "setting": "Plasmodium falciparum [1]", "value": 88, "unit": "%"}, {"measurement": "Inhibition", "setting": "Plasmodium falciparum [2]", "value": 46, "unit": "%"}, {"measurement": "Inhibition", "setting": "HepG2", "value": 45, "unit": "%"}]}, {"smiles": "COc1cccc(-c2ccc3ccnc(N)c3c2)c1.O=C(O)C(F)(F)F", "values": [{"measurement": "Inhibition", "setting": "Plasmodium falciparum [1]", "value": 100, "unit": "%"}, {"measurement": "Inhibition", "setting": "Plasmodium falciparum [2]", "value": 93, "unit": "%"}, {"measurement": "Inhibition", "setting": "HepG2", "value": 40, "unit": "%"}]}, {"smiles": "O=C(NC(NC(=S)Nc1ccc([N+](=O)[O-])cc1)C(Cl)(Cl)Cl)c1cccc(Cl)c1", "note": "(stereo unspecified)", "values": [{"measurement": "Inhibition", "setting": "Plasmodium falciparum [1]", "value": 97, "unit": "%"}, {"measurement": "Inhibition", "setting": "Plasmodium falciparum [2]", "value": 100, "unit": "%"}, {"measurement": "Inhibition", "setting": "HepG2", "value": 24, "unit": "%"}]}, {"smiles": "CC(C)(C)c1ccc(-c2cc3c(ccc4nc(N)nc(N)c43)[nH]2)cc1", "values": [{"measurement": "Inhibition", "setting": "Plasmodium falciparum [1]", "value": 100, "unit": "%"}, {"measurement": "Inhibition", "setting": "Plasmodium falciparum [2]", "value": 100, "unit": "%"}, {"measurement": "Inhibition", "setting": "HepG2", "value": 100, "unit": "%"}]}, {"smiles": "CN1CCN(c2ncnc3ccc(NC(=O)Nc4ccc(Cl)c(Cl)c4)cc23)CC1", "values": [{"measurement": "Inhibition", "setting": "Plasmodium falciparum [1]", "value": 100, "unit": "%"}, {"measurement": "Inhibition", "setting": "Plasmodium falciparum [2]", "value": 89, "unit": "%"}, {"measurement": "Inhibition", "setting": "HepG2", "value": 7, "unit": "%"}]}, {"smiles": "Nc1c2c(nc3ccc(NC(=O)c4ccccc4)cc13)CCCC2", "values": [{"measurement": "Inhibition", "setting": "Plasmodium falciparum [1]", "value": 99, "unit": "%"}, {"measurement": "Inhibition", "setting": "Plasmodium falciparum [2]", "value": 8, "unit": "%"}, {"measurement": "Inhibition", "setting": "HepG2", "value": 0, "unit": "%"}]}, {"smiles": "CCCCCC(C)C(C)c1cc(O)c2c(c1)OC(C)(C)C=C2c1cc[n+]([O-])cc1", "note": "(stereo unspecified)", "values": [{"measurement": "Inhibition", "setting": "Plasmodium falciparum [1]", "value": 91, "unit": "%"}, {"measurement": "Inhibition", "setting": "Plasmodium falciparum [2]", "value": 2, "unit": "%"}, {"measurement": "Inhibition", "setting": "HepG2", "value": 11, "unit": "%"}]}, {"smiles": "Nc1nc(N)c2cc(NC(=O)c3ccc(Cl)c(Cl)c3)ccc2n1", "values": [{"measurement": "Inhibition", "setting": "Plasmodium falciparum [1]", "value": 100, "unit": "%"}, {"measurement": "Inhibition", "setting": "Plasmodium falciparum [2]", "value": 83, "unit": "%"}, {"measurement": "Inhibition", "setting": "HepG2", "value": 100, "unit": "%"}]}, {"smiles": "Cl.N=c1n(Cc2ccc(Cl)cc2)c2ccccc2n1CC(O)c1ccc(Cl)c(Cl)c1", "note": "(stereo unspecified)", "values": [{"measurement": "Inhibition", "setting": "Plasmodium falciparum [1]", "value": 98, "unit": "%"}, {"measurement": "Inhibition", "setting": "Plasmodium falciparum [2]", "value": 99, "unit": "%"}, {"measurement": "Inhibition", "setting": "HepG2", "value": 58, "unit": "%"}]}, {"smiles": "COc1cc(F)c2ncc(Cl)c(CCN3CCC(NCc4ccc5c(n4)NC(=O)CS5)CC3)c2c1.Cl", "values": [{"measurement": "Inhibition", "setting": "Plasmodium falciparum [1]", "value": 99, "unit": "%"}, {"measurement": "Inhibition", "setting": "Plasmodium falciparum [2]", "value": 41, "unit": "%"}, {"measurement": "Inhibition", "setting": "HepG2", "value": 18, "unit": "%"}]}, {"smiles": "Cc1[nH]cnc1CSCCN/C(=N\\C#N)NCCCCCCCCN/C(=N/C#N)NCCSCc1nc[nH]c1C", "values": [{"measurement": "Inhibition", "setting": "Plasmodium falciparum [1]", "value": 81, "unit": "%"}, {"measurement": "Inhibition", "setting": "Plasmodium falciparum [2]", "value": 48, "unit": "%"}, {"measurement": "Inhibition", "setting": "HepG2", "value": 1, "unit": "%"}]}, {"smiles": "O=C(Nc1ccc(Br)cc1)c1cc(Br)ccc1NS(=O)(=O)c1cc(C(F)(F)F)cc(C(F)(F)F)c1", "values": [{"measurement": "Inhibition", "setting": "Plasmodium falciparum [1]", "value": 85, "unit": "%"}, {"measurement": "Inhibition", "setting": "Plasmodium falciparum [2]", "value": 67, "unit": "%"}, {"measurement": "Inhibition", "setting": "HepG2", "value": 68, "unit": "%"}]}, {"smiles": "C[C@H](Cc1ccc(OCCCCCCOc2ccc(C[C@@H](C)NC(=O)[C@H](O)c3cccc(Cl)c3)cc2)cc1)NC[C@H](O)c1cccc(Cl)c1", "values": [{"measurement": "Inhibition", "setting": "Plasmodium falciparum [1]", "value": 99, "unit": "%"}, {"measurement": "Inhibition", "setting": "Plasmodium falciparum [2]", "value": 99, "unit": "%"}, {"measurement": "Inhibition", "setting": "HepG2", "value": 39, "unit": "%"}]}, {"smiles": "COc1ccc(CC(=O)NC(CCN2CCC3(CC2)CN(S(C)(=O)=O)c2ccccc23)c2ccc(Cl)c(Cl)c2)cc1OC", "note": "(stereo unspecified)", "values": [{"measurement": "Inhibition", "setting": "Plasmodium falciparum [1]", "value": 92, "unit": "%"}, {"measurement": "Inhibition", "setting": "Plasmodium falciparum [2]", "value": 77, "unit": "%"}, {"measurement": "Inhibition", "setting": "HepG2", "value": 10, "unit": "%"}]}, {"smiles": "Cc1cc(C(F)(F)F)n2nc(C(=O)N(Cc3cncn3Cc3ccccc3F)CC3CC3)cc2n1", "values": [{"measurement": "Inhibition", "setting": "Plasmodium falciparum [1]", "value": 100, "unit": "%"}, {"measurement": "Inhibition", "setting": "Plasmodium falciparum [2]", "value": 100, "unit": "%"}, {"measurement": "Inhibition", "setting": "HepG2", "value": 0, "unit": "%"}]}, {"smiles": "CN1CCN(Cc2ccc(-c3ccc4c(Nc5cc(O)c(Cl)cc5F)ccnc4c3)o2)CC1", "values": [{"measurement": "Inhibition", "setting": "Plasmodium falciparum [1]", "value": 100, "unit": "%"}, {"measurement": "Inhibition", "setting": "Plasmodium falciparum [2]", "value": 99, "unit": "%"}, {"measurement": "Inhibition", "setting": "HepG2", "value": 2, "unit": "%"}]}, {"smiles": "S=C(NCCCCCN1CCC(c2c[nH]c3ccccc23)CC1)Nc1cccc(I)c1", "values": [{"measurement": "Inhibition", "setting": "Plasmodium falciparum [1]", "value": 99, "unit": "%"}, {"measurement": "Inhibition", "setting": "Plasmodium falciparum [2]", "value": 14, "unit": "%"}, {"measurement": "Inhibition", "setting": "HepG2", "value": 69, "unit": "%"}]}, {"smiles": "CC(C)c1ccc(S(=O)(=O)Nc2cccc(CCN3CCC(N4CCCCC4)CC3)c2)cc1", "values": [{"measurement": "Inhibition", "setting": "Plasmodium falciparum [1]", "value": 100, "unit": "%"}, {"measurement": "Inhibition", "setting": "Plasmodium falciparum [2]", "value": 35, "unit": "%"}, {"measurement": "Inhibition", "setting": "HepG2", "value": 37, "unit": "%"}]}, {"smiles": "O=C(O)C(F)(F)F.O=S(=O)(NCCN1CCCC1)c1cccc(-c2cccc(CNCc3ccsc3)c2)c1", "values": [{"measurement": "Inhibition", "setting": "Plasmodium falciparum [1]", "value": 100, "unit": "%"}, {"measurement": "Inhibition", "setting": "Plasmodium falciparum [2]", "value": 55, "unit": "%"}, {"measurement": "Inhibition", "setting": "HepG2", "value": 69, "unit": "%"}]}, {"smiles": "O=C(O)C(F)(F)F.O=c1ccc2ccc(F)c3c2n1CC3CN1CCC(NCc2cccc(-c3ccccc3F)c2)CC1", "note": "(stereo unspecified)", "values": [{"measurement": "Inhibition", "setting": "Plasmodium falciparum [1]", "value": 100, "unit": "%"}, {"measurement": "Inhibition", "setting": "Plasmodium falciparum [2]", "value": 6, "unit": "%"}, {"measurement": "Inhibition", "setting": "HepG2", "value": 29, "unit": "%"}]}, {"smiles": "O=C(O)C(F)(F)F.c1cc(CNCc2ccc3c(c2)OCO3)cc(-c2cccc(CNc3ccc4ncccc4c3)c2)c1", "values": [{"measurement": "Inhibition", "setting": "Plasmodium falciparum [1]", "value": 98, "unit": "%"}, {"measurement": "Inhibition", "setting": "Plasmodium falciparum [2]", "value": 27, "unit": "%"}, {"measurement": "Inhibition", "setting": "HepG2", "value": 18, "unit": "%"}]}, {"smiles": "O=C(Nc1cccc(OC2CCN(Cc3ccccc3)CC2)c1)Nc1cccc([N+](=O)[O-])c1.O=C(O)C(F)(F)F", "values": [{"measurement": "Inhibition", "setting": "Plasmodium falciparum [1]", "value": 100, "unit": "%"}, {"measurement": "Inhibition", "setting": "Plasmodium falciparum [2]", "value": 48, "unit": "%"}, {"measurement": "Inhibition", "setting": "HepG2", "value": 10, "unit": "%"}]}, {"smiles": "CS(=O)(=O)c1ccc(CNCc2ccc(-c3ccc(-c4nc5cc(C(F)(F)F)ccc5[nH]4)cc3)cc2)cc1.O=C(O)C(F)(F)F", "values": [{"measurement": "Inhibition", "setting": "Plasmodium falciparum [1]", "value": 100, "unit": "%"}, {"measurement": "Inhibition", "setting": "Plasmodium falciparum [2]", "value": 82, "unit": "%"}, {"measurement": "Inhibition", "setting": "HepG2", "value": 26, "unit": "%"}]}]}
